# In PubChem BioAssay AID686978 (National Center for Advancing Translational Sciences (NCATS), 2013):
# The whole screen tested about 420,000 compounds, of which about 64,000 (15%) were called active. Roughly 27% stayed inconclusive and do not appear here. These entries were drawn from the full list. A number with no mark means an inactive call. Calls follow the shape of the dose curve; as a rule, active = well fitted inhibition curve with a large enough effect; inconclusive = small, poorly fitted or top-dose-only effect; inactive = flat fitted curve, though single readings scatter.
# Experiment: qHTS for Inhibitors of human tyrosyl-DNA phosphodiesterase 1 (TDP1): qHTS in cells in absence of CPT; also: nearly all actives have a fitted effect of over 55% in size
# Conditions: DT40 Tdp1-/- hTDP1 cells, no CPT, ATP luminescence, 48 h; activity change, negative = growth inhibition: at 46.2 µM (top of the series)
# How it was run: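 DT40 Tdp1-/-;hTDP1 cells, no CPT (DMSO vehicle only), 400 cells/well; compounds pin-transferred; ≥48 hr, 37 °C; CellTiter-Glo 30 min RT dark, luminescence read.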
# % is scaled to controls: 0 for no effect and ±100 for the full control effect; potency is read from the fitted curve at half-maximal effect.
Structure (SMILES),"activity change, negative = growth inhibition",Potency
Cc1ccc(C)c(S(=O)(=O)n2cnc3ccccc32)c1,5.49%,
Cc1cc(C(=O)CSc2nc(N)cc(=O)[nH]2)c(C)n1-c1cccc(F)c1,,4.61 µM (active)
O=C(NCc1cccs1)C1CCN(S(=O)(=O)c2ccc(Cl)cc2)CC1,-22.1%,
Cc1cccc(C)c1NC(=O)CNC(=O)c1ccc(N2CCOCC2)c([N+](=O)[O-])c1,-15.6%,
Cc1cc(NC(=O)[C@H](C)NC(=O)c2ccco2)ccc1Br,-28%,
O=C(Nc1ncccn1)c1cccs1,-87.3%,
CC(=O)NC(CC(=O)Nc1cccc(S(=O)(=O)N2CCCC2)c1)c1ccccc1 (centres undefined),-1.79%,
CCOC(=O)N1CCC(c2cc(=O)n(-c3ccccc3)[nH]2)CC1,-26.9%,
S=C(Nc1ccc(Br)cc1Cl)N1CCC2(CC1)OCCO2,-14.2%,
S=C(NC1CCCCC1)NN1CCOCC1,11.9%,
CCC(C(=O)NC1CCCCC1)N(C(=O)c1snc(C(N)=O)c1N)c1ccc(OC)cc1OC (centres undefined),,23.1 µM (active)
CC(=O)c1cccc(NC(=O)N2CCCC2C(=O)NCCc2ccccc2)c1 (centres undefined),0.243%,
O=C1c2ccccc2-c2ncnc3c(N4CCOCC4)cc(N4CCOCC4)c1c23,,10.3 µM (active)
CCOc1ccc(C(=O)NC2CCN(S(=O)(=O)CC)CC2)cc1,-14.8%,
COc1ccc(Cc2nnc(SCC(=O)Nc3ccc(C)c(C)c3)o2)cc1OC,-26.6%,
Cc1cccn2c(=O)c(/C=C(\C#N)S(=O)(=O)c3ccc(Cl)cc3)c(N3CCC(C(N)=O)CC3)nc12,-20.6%,
COCCNC(=O)c1cc2c(Br)ccc(Br)c2nc1N,-7.33%,
O=C(COc1nsnc1N1CCOCC1)Nc1ccccc1Cl,1.23%,
COc1ccc(-c2ccc(CN3C(C(C)C)C(=O)N(Cc4cn(CC5CCCCC5)nn4)CCS3(=O)=O)cc2)cn1 (centres undefined),,23.1 µM (active)
CCOc1ccc(Cn2c(SCCCCC#N)nc3c2c(=O)n(C)c(=O)n3C)cc1OCC,-13.1%,
O=C(Nc1ccc2c(c1)OCCO2)C1CCCN(c2ncccn2)C1 (centres undefined),-21.7%,
COc1ccccc1C(=O)NCC(=O)OCC(=O)Nc1nnc(-c2ccccc2)o1,0.346%,

Structure (SMILES),"activity change, negative = growth inhibition",Potency
COc1ccc(NC(=O)c2ccc(OC)cc2)cc1,-7.09%,
O=C(COc1coc(CN2CCN(c3ccccc3)CC2)cc1=O)N1CCc2ccccc21,-17.8%,
CC(=O)c1c(C)n([O-])c2ccccc2[n+]1=O,2.08%,
CCc1ccccc1NC(=O)[C@@H]1CCC(=O)N1C1OC(=O)c2c1ccc(OC)c2OC (some centres undefined),4.6%,
COc1ccc2c(c1)OC(O)(C(F)(F)C(F)F)CC2=O (centres undefined),,23.1 µM (active)
Cn1nc(-c2ccc(Cl)cc2)c2cc(C(=O)NCc3ccco3)sc21,,20.6 µM (active)
CCC(CC)c1nnc(NC(=O)/C=C/c2ccco2)s1,-3.52%,
COc1ccc(C)cc1S(=O)(=O)Nc1cccc(Cl)c1Cl,-19.3%,
Cc1ccc(C(=O)NNC(=O)c2cccs2)cc1,-20%,
Cc1nc2ccc(C(=O)N3CCN(c4ccccc4)CC3)cc2s1,-8.77%,
COCC(C)n1c(C)cc(C(=O)CSc2cc(C)c3ccccc3n2)c1C (centres undefined),,16.4 µM (active)
O=C(NNc1ccccn1)c1ccc(Cl)nc1,-0.0188%,
COc1ccc(-c2nnc3n2CCCCC3)cc1,-10.5%,
COc1cccc(OC)c1C(=O)Nc1nnc(C(C)C)s1,-11.6%,
O=C(CCS(=O)(=O)c1cc(Br)cc2c1N(C(=O)C1CC1)CC2)Nc1ccc(Br)cc1F,-11.8%,
CCOC(=O)NN1C(=O)c2ccccc2NC1c1ccccc1O (centres undefined),,23.1 µM (active)
CCOc1ccc(C)cc1S(=O)(=O)NC1CCCCCC1,10.5%,
O=c1c(O)c(Br)ccc2c(Br)c(O)c(O)c(O)c12,8.26% [at 9.04 µM],
COc1ccc(N2C(=O)C(Cc3ccccc3)NC2=S)cc1 (centres undefined),1.43%,
C=C1c2cccc(OC)c2O[C@H](C(=O)OCC)[C@@H]1CCCCCC,-24.5%,
CC1(c2ccc(Cl)cc2Cl)NC(=O)N(CC(=O)Nc2cccnc2Cl)C1=O (centres undefined),-11%,
CCCCCCn1c(=O)n2n(c1=O)C[C@]1(OC(=O)NCc3ccc(OC)c(OC)c3)CN(S(=O)(=O)c3ccc(C)cc3)C[C@]1(O)C2,,20.6 µM (active)
